Measurements published in PubChem BioAssay (Tox21).
Records with an inconclusive call do not appear. Unmarked numbers belong to inactive results. Activity calls are given as the source filed them. Calls come from the whole dose curve; as a rule, active = well fitted activation curve with a large enough effect in the repeat runs; inconclusive = weak or mixed curves; inactive = no such curve, though single readings can be large or run the other way.

Target: Aryl hydrocarbon receptor (Homo sapiens) (UniProt P35869)
Test: qHTS assay to identify small molecule that activate the aryl hydrocarbon receptor (AhR) signaling pathway (AID 743085); note: nearly all actives have a fitted effect of over 15% in size;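 for activation: HG2L7.5c1 human HepG2 liver cells with stably integrated DRE-driven firefly reporter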
Settings: HepG2 AhR-luc (HG2L7.5c1), luciferase, 24 h; series mostly up to 70.3 µM; activation: at the top concentration
Source text: U.S. Tox21 Program National Center for Advancing Translational Sciences [NCATS] NIH Chemical Genomics Center [NCGC] U.S. Environmental Protection Agency [EPA] National Institutes of Environmental Health Sciences [NIEHS] National Toxicology Program [NTP] U.S. Food and Drug Administration [FDA] Tox21 Assay overview: The Aryl hydrocarbon Receptor (AhR), a member of the family of basic helix-loop-helix transcription factors, is crucial to adaptive responses to environmental changes. AhR mediates cellular responses to environmental pollutants such as aromatic hydrocarbons through induction of phase I and II enzymes but also interacts with other nuclear receptor signaling pathways. A cell based HepG2-AhR-luc assay (HG2L7.5c1 cell line, developed by Dr. Michael S. Denison, University of California at Davis, was used to assess the activation of AhR. HepG2 (human hepatocellular carcinoma) cells were stably transfected with an Ah receptor-responsive firefly luciferase reporter gene plasmid containing 20 dioxin responsive elements and luciferase reporter gene. Increased luciferase activity can be used to identify the compounds that induce AhR activation.
Tox21 Assay Protocol Summary: 4000 cells in 5 uL/well were dispensed into white wall/solid bottom 1536-well plates using a Multidrop Combi (Thermo Fisher Scientific Inc., Waltham, MA) dispenser. After the assay plates were incubated at 37C for 5 h, 23 nL of compound or DMSO vehicle was transferred to the assay plates by a pintool station (Kalypsys, San Diego, CA). The plates were incubated at 37C for 24 hr. After 1 ul/well of CellTiter-Fluor reagent (Promega, Madison, WI) was added into the assay plates using a Flying Reagent Dispenser (FRD) (Aurora Discovery, CA), the assay plates were incubated at 37C for 30 min. The fluorescence intensity in the plates was measured using a ViewLux plate reader (PerkinElmer, Shelton, CT), followed by the addition of 4 uL of ONE-Glo Luciferase Assay reagent (Promega) using an FRD (Aurora Discovery). After the assay plates were incubated at room temperature for 30 min, luminescence intensity was measured using a ViewLux plate reader (Perkin Elmer).
% is set by controls: 0 for no effect and ±100 for the full control effect; potency is the fitted concentration of half-maximal effect.

Aryl hydrocarbon receptor (Homo sapiens), sequence (P35869 whole entry, looked up): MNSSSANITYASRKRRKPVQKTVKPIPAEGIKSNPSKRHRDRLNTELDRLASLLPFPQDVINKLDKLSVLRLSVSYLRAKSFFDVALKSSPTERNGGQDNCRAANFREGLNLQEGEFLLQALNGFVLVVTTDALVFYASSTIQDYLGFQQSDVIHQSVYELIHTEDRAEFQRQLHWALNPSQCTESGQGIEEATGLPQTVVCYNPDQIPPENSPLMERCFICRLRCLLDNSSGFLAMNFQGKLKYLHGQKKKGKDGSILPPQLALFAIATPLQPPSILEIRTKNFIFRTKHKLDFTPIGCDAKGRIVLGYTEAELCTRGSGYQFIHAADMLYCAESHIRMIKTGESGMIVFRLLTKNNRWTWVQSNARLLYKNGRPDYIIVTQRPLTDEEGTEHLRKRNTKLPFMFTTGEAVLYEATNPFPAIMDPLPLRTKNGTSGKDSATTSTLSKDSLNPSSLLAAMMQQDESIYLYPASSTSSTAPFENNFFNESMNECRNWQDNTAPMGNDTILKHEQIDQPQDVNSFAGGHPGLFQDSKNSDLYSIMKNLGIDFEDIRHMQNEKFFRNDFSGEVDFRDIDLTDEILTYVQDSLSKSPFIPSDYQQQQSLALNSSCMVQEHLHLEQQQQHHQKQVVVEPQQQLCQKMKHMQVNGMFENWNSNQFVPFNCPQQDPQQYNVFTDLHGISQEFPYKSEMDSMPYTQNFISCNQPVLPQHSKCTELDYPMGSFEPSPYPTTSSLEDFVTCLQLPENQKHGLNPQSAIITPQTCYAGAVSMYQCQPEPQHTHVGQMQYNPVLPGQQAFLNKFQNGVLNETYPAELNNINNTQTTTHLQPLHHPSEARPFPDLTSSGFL

Question: For `COC(=O)/C=C\C(=O)O`, which “activation” value is on record?
Answer: 0.0102%

Question: How did the “activation” value turn out when `CCCCCCCCCOC(=O)CCCCC(=O)OCCCCCCC` was run?
Answer: -0.815%

Question: For `CCCCCCCCCCCCCCC(=O)NC(CO)CCCCCCCCCCCCCC` (stereo not given), which “activation” value is on record?
Answer: -0.799% [at 95 µM]

Question: For `O=C1CCCCO1`, which “activation” value is on record?
Answer: 0.968%

Question: With `O/N=C/C=N/O` as the molecule, how does the “activation” value read?
Answer: -0.0324%

Question: With `Cn1nnc2c(C(N)=O)ncn2c1=O` as the molecule, how does the “activation” value read?
Answer: -3.29%

Question: For `CCOC(=O)CC1(C)OCC(C)O1` (stereo not given), which “activation” value is on record?
Answer: -0.882%

Question: Which “activation” value does the source give for `C=CC(=O)OCC1CCCO1` (stereo not given) here?
Answer: -0.819%

Question: How did the “activation” value turn out when `CCOc1cccc(N)c1` was run?
Answer: 5.79%

Question: How did the “activation” value turn out when `[O]=[Mo](=[O])=[O]` was run?
Answer: -2.14% [at 32.5 µM]

Question: `CC(C)(CO)C(O)C(=O)NCCCO` (stereo not given) was tested. Which “activation” value did it give?
Answer: -0.889%

Question: `CC(=O)Nc1ccc(OC(=O)c2ccccc2OC(C)=O)cc1` was tested. Which “activation” value did it give?
Answer: -2.06%

Question: With `COc1c2occc2c(OC)c2c(=O)cc(C)oc12` as the molecule, how does the Potency read?
Answer: 0.114 µM (active)

Question: For `CC/C=C\CCOC(=O)c1ccccc1O`, which “activation” value is on record?
Answer: -1.06%

Question: With `CC(C)Nc1ccccc1` as the molecule, how does the “activation” value read?
Answer: -2.11%

Question: How did the “activation” value turn out when `OC[C@@H](O)C(O)[C@@H](O)CO` (stereo not given in full) was run?
Answer: -2.57% [at 95 µM]

Question: Which Potency does the source give for `ONc1ccccc1` here?
Answer: 60.5 µM (active)

Question: Which “activation” value does the source give for `Cn1c(=O)c2[nH]c(Br)nc2n(C)c1=O` here?
Answer: 1.19%

Question: `C=C(C)[C@@H]1CC=C(C)C(=O)C1` was tested. Which “activation” value did it give?
Answer: -0.562%

Question: `C=CC/C=C/C` was tested. Which “activation” value did it give?
Answer: -1.22% [at 95 µM]

Question: Which “activation” value does the source give for `CCC[C@@H]1C[C@@H](C(=O)N[C@@H]([C@H]2O[C@H](SC)[C@H](O)[C@@H](O)[C@H]2O)[C@@H](C)O)N(C)C1` here?
Answer: -0.634%

Question: With `Cc1c(NC(=O)c2cccnc2)c(=O)n(-c2ccccc2)n1C` as the molecule, how does the “activation” value read?
Answer: -0.0331% [at 32.5 µM]

Question: With `C=CCN1C[C@H](C(=O)N(CCCN(C)C)C(=O)NCC)C[C@@H]2c3cccc4[nH]cc(c34)C[C@H]21` as the molecule, how does the “activation” value read?
Answer: -1.31%

Question: How did the “activation” value turn out when `CCCCC1CCC(O)CC1` (stereo not given) was run?
Answer: 6.05%

Question: With `CC(=O)OC1CCCCC1C(C)(C)C` (stereo not given) as the molecule, how does the “activation” value read?
Answer: -0.421%

Question: Which “activation” value does the source give for `CN1CCOC(c2ccccc2)c2ccccc2C1` (stereo not given) here?
Answer: -0.0347% [at 32.5 µM]

Question: How did the Potency turn out when `O=S(=O)(O)c1ccc2c(N=Nc3ccc(S(=O)(=O)O)c4ccccc34)c(O)c(S(=O)(=O)O)cc2c1` was run?
Answer: inactive

Question: `CC(C)=CCC/C(C)=C/COC=O` was tested. Which “activation” value did it give?
Answer: -0.783%

Question: Which “activation” value does the source give for `CCCCCCCCCCOC(C)=O` here?
Answer: -0.742%

Question: How did the “activation” value turn out when `CCOC(CN1CCN(CC(C)C(=O)c2ccccc2)CC1)c1ccccc1` (stereo not given) was run?
Answer: -0.0825%

Question: How did the “activation” value turn out when `C/C=C(\C)C(=O)OCCc1ccccc1` was run?
Answer: -0.497%

Question: For `C#CCN[C@@H]1CCc2ccccc21`, which “activation” value is on record?
Answer: 0.93%

Question: `C=CCOC(=O)CCCCCC` was tested. Which “activation” value did it give?
Answer: -0.471%

Question: Which “activation” value does the source give for `C=CCCCC` here?
Answer: -1.25% [at 95 µM]

Question: `CC(S)C(C)S` (stereo not given) was tested. Which “activation” value did it give?
Answer: 0.755% [at 95 µM]

Question: How did the “activation” value turn out when `O=NN(CCCl)C(=O)NC1CCCCC1` was run?
Answer: -1.27%

Question: For `CC(O)COC(C)(C)C` (stereo not given), which “activation” value is on record?
Answer: -1.4%

Question: With `Cc1ccccc1C(N)=O` as the molecule, how does the “activation” value read?
Answer: -1.72%

Question: `Cn1c(=O)c2c(ncn2CCO)n(C)c1=O` was tested. Which “activation” value did it give?
Answer: 9.36%

Question: For `c1ccc(-c2nn[nH]n2)cc1`, which “activation” value is on record?
Answer: -0.633%
